Source: PubChem BioAssay
VHR inh abs: VHR1 phosphatase inhibitors, primary screen, biochemical, absorbance, uHTS. inhibition, % at 13.3 µM. Dual specificity protein phosphatase 3 (Homo sapiens), P51452. recombinant VHR phosphatase, pNPP absorbance. hit rate 0.52% among 290,000. AID 1654, 2009; in the data active = inhibition above about 50%
Target sequence (P51452 whole entry, looked up): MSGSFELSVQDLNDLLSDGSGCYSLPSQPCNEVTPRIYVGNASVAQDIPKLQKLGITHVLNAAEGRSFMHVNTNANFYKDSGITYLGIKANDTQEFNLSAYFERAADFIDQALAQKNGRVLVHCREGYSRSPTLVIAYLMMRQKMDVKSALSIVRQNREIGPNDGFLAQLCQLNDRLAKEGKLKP
PrPC surface inh: inhibitors of human cell surface prion protein PrPC, primary screen, cell-based, TR-FRET; inhibition, % at 13.8 µM; TR-FRET read-out; hit rate 0.43% among 370,000; Major prion protein (Homo sapiens), P04156; in the data active = inhibition above about 24%; also: 0% = median of the test wells and 100% = reference compound wells
TcdB inh: TcdB glycohydrolase inhibitors, primary screen, biochemical, single point, plate reader; Toxin B (Clostridioides difficile), P18177; TcdB glycohydrolase enzymatic assay; inhibition, % at 9.99 µM; hit rate 0.24% among 350,000; in the data active = inhibition above about 10%
* = called active by the depositor. Compounds with a hit are over-represented: about 0.82% of the library has one in this group of screens.

Screening COc1ccc(C(=O)Nc2ccccc2C(=O)O)cc1NC(=O)C(c1ccccc1)c1ccccc1 returned VHR inh abs 13, PrPC surface inh 6 and TcdB inh 0.
`COc1ccccc1C#Cc1ccc([C@H]2[C@@H](CO)N3CCCCN(CCC(F)(F)F)C[C@H]23)cc1` gave TcdB inh 1.
Screening Cc1cccc(Nc2nc(Cl)ncc2F)c1C returned VHR inh abs 60*, PrPC surface inh 7 and TcdB inh 1.
For CCc1nnc(NC(=O)CSc2nnc(-c3ccc(OC)cc3)n2C)s1 the results were VHR inh abs -2 and PrPC surface inh -8.
Cc1ccc(S(=O)(=O)N[C@H]2CC[C@@H](CCn3cc(C4CC4)nn3)O[C@H]2CO)cc1 was read as TcdB inh 2.
For O=C(Cc1ccncc1)Nc1ccc2c(c1)[C@@H]1C[C@H](CC(=O)NC3CCCC3)O[C@@H](CO)[C@@H]1O2 the results were TcdB inh 0.
Screening CN(C)C(=O)C[C@H]1CC[C@H]2[C@@H](COC[C@@H](O)CN2C(=O)c2ccncc2)O1 returned TcdB inh 0.
Screening CNC(=O)C(NC(=O)CNC(=O)c1ccc(Cl)cc1)C(C)(C)C (configuration not stated) returned VHR inh abs -3, PrPC surface inh 11 and TcdB inh 0.
`COc1ccc2c3c([nH]c2c1)[C@H](CO)N(C(=O)c1ccncc1)CC31CCN(C(=O)NC(C)C)CC1` gave TcdB inh -3.
For Cc1[nH]n(-c2ccccc2)c(=O)c1/C=N/N1C(=O)c2ccc3c4c(ccc(c24)C1=O)CC3 the results were VHR inh abs 51* and PrPC surface inh -18.
O=C(CSc1cccc2cccnc12)N/N=C/c1ccc(O)cc1 was read as VHR inh abs 23, PrPC surface inh -11 and TcdB inh 20*.
COc1ccc(NC(=O)C2CCCN(S(=O)(=O)c3ccc4c(c3)CC(C)N4C(C)=O)C2)cc1 (configuration not stated) was read as VHR inh abs 29, PrPC surface inh 4 and TcdB inh 0.
For O=[N+]([O-])c1cc(/C=N/O)ccc1SCc1ccccc1Cl the results were VHR inh abs 53* and PrPC surface inh -20.
Screening O=C(Cc1ccccc1)Nc1ccc(S(=O)(=O)N2CCCC2)cc1 returned VHR inh abs 12, PrPC surface inh 2 and TcdB inh 1.
Screening CC(=O)N1CCN(Cc2nc3cc(NC(=O)c4ccc(F)cc4)ccc3n2C)CC1 returned VHR inh abs 57*, PrPC surface inh 6 and TcdB inh 2.
C[C@H](CO)N1C[C@H](C)[C@H](CN(C)C(=O)Nc2ccc3c(c2)OCO3)OCCCC[C@H](C)Oc2ccc(NC(=O)CCCCCC(=O)Nc3ccccc3N)cc2C1=O was read as TcdB inh 1.
COC(=O)C[C@H]1CC[C@H]2[C@@H](COc3ccc(NC(=O)NCc4ccccc4)cc3C(=O)N2C)O1 was read as TcdB inh 1.
CCC(=O)Nc1ccc2c(c1)OC[C@@H](C)N(C(=O)COC)C[C@@H](C)[C@@H](OC)CN(C)C2=O was read as TcdB inh 0.
Screening CO[C@@H]1CN(C)C(=O)c2cc(NC(=O)Nc3ccccc3F)ccc2OC[C@@H](C)NC[C@@H]1C returned TcdB inh -2.
Screening Cc1ccnc2c1ccc1ccccc12 returned VHR inh abs 2, PrPC surface inh 9 and TcdB inh 2.
For COc1cccc(-c2cnc3c(c2)C(=O)N([C@H](C)CO)C[C@H](C)[C@H](CN(C)C)O3)c1 the results were TcdB inh 0.
For CN1CCN(C(=O)C[C@@H]2CC[C@@H]3[C@H](COc4ccc(NC(=O)c5cscn5)cc4C(=O)N3C)O2)CC1 the results were TcdB inh -1.
CN1C(=O)c2cc(NC(=O)NC3CCCC3)ccc2OC[C@@H]2O[C@@H](CC(=O)NCC3CC3)CC[C@H]21 was read as TcdB inh 6.
COc1cccc(CNCCc2c[nH]c3ccccc23)c1OCc1ccccc1 was read as VHR inh abs 60*, PrPC surface inh -6 and TcdB inh 1.
Screening Cc1c(Cl)ccc2c1NC(=O)[C@]21N[C@@H](CCC(N)=O)[C@H]2C(=O)N(c3ccc(F)cc3)C(=O)[C@H]21 returned VHR inh abs 15 and PrPC surface inh 6.
Screening C[C@@H]1CN([C@H](C)CO)C(=O)c2cc(-c3ccncc3)cnc2O[C@H]1CN(C)C(=O)c1cccc(F)c1 returned TcdB inh 1.
`C[C@@H]1CN([C@@H](C)CO)C(=O)c2cc(NC(=O)Nc3ccccc3)ccc2O[C@@H](C)CCCCO[C@H]1CN(C)S(=O)(=O)c1ccc(F)cc1` gave TcdB inh 1.
For C[C@@H]1CN([C@@H](C)CO)C(=O)Cc2cc(NC(=O)Cc3ccccc3)ccc2O[C@@H]1CN(C)C(=O)Nc1cccc2ccccc12 the results were TcdB inh 2.
`C[C@H]1CN([C@@H](C)CO)C(=O)c2cccc(NC(=O)C3CCCCC3)c2O[C@H]1CN(C)S(=O)(=O)c1ccc(F)cc1` gave TcdB inh 1.
Cc1cc(Br)ccc1N=C1C(=O)Nc2ccccc21 was read as VHR inh abs 27, PrPC surface inh 0 and TcdB inh 0.
`Cc1ccc(C(C)CCN2CCC(n3nccc3NC(=O)c3ccccc3)CC2)o1` (configuration not stated) gave VHR inh abs 53*, PrPC surface inh -11 and TcdB inh 1.
C[C@@H]1CN([C@H](C)CO)C(=O)Cc2cc(NS(C)(=O)=O)ccc2O[C@H]1CN(C)S(=O)(=O)c1cccs1 was read as TcdB inh 0.
For CN=c1scc(C)n1/N=C/c1ccc(O)cc1 the results were VHR inh abs 18 and PrPC surface inh 0.
`Cc1ccccc1-c1cnc2c(c1)C(=O)N([C@H](C)CO)C[C@@H](C)[C@@H](CN(C)C(=O)c1cccnc1)O2` gave TcdB inh 2.
CCOC(=O)CSc1nnc(CSc2nc(N)c3c(C)c(C)sc3n2)n1-c1ccccc1 was read as VHR inh abs 54*, PrPC surface inh -1 and TcdB inh 0.
For Cc1cccc(NC(=O)CSc2nc(N)cc(N)n2)c1 the results were VHR inh abs -5 and PrPC surface inh 9.
OCCCCNCc1ccc(OCc2ccccc2)cc1 was read as VHR inh abs 52* and PrPC surface inh -3.
`CC(NC(=O)CN1CCc2ccccc21)c1ccccc1` (configuration not stated) gave VHR inh abs 54* and PrPC surface inh -6.
Screening CC(C(=O)NCc1cccnc1)c1ccc([N+](=O)[O-])cc1 (configuration not stated) returned VHR inh abs 52*, PrPC surface inh -16 and TcdB inh 1.
Screening O=C(Cc1ccccn1)c1ccncc1 returned PrPC surface inh -10 and TcdB inh 10*.
For Cn1c(=O)oc2cc(S(=O)(=O)NCCc3ccccc3)ccc21 the results were VHR inh abs 57* and PrPC surface inh -3.
